# Compound activity: PubChem, National Center for Advancing Translational Sciences (NCATS)
# pAkt inh: blocks phosphorylation of Akt | Neuro2A IGF-stimulated pAkt S473 HTRF, 20 min; active compounds read low | activity change, % for hits at 50 µM | 360,000 tested, 0.32% active; in the data active means activity change below about -80%; inconclusive means mostly about -51% to -80%; further: on the % scale 0 is the no-effect control and ±100 the full control effect
#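 Neuro2A cells in DMEM with 0.5% FBS, overnight at 37 deg C, given compound at single 50 µM final, then IGF (6 nM final) for 20 min at 37 deg C. Lysed; phospho-Akt Ser473 by HTRF after 24 h, 665/615 ratio.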
# TDP43 rescue: inhibitors of TDP-43 toxicity in yeast; TDP-43 expressing yeast growth rescue, BacTiter-Glo, 24 h; Potency, µM (top dose mostly 46.1 µM), for inactives: at the highest dose growth rescue (activation), most hits filed as activators; 410,000 tested, 1.8% active; AID 652104; further: potency means the concentration at half of the fitted maximal effect; % of control where 0% means no effect; nearly all actives have a fitted effect of over 50% in size
#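 Growth rescue of TDP-43-toxic yeast measured as ATP luminescence (BacTiter-Glo). Cells grown to mid-log in raffinose, induced in galactose at OD600=0.02, exposed to compound 24 hr at 30 deg C.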
# aSyn rescue: inhibitors of alpha-synuclein toxicity in yeast; Potency, µM (series often up to 46.1 µM), for the others: top-dose growth rescue (activation), most hits filed as activators; 370,000 tested, 0.14% active; Yeast expressing alpha-synuclein, growth rescue, BacTiter-Glo, 24 h; further: potency means the concentration at half of the fitted maximal effect; % of control where 0% means no effect; nearly all actives have a fitted effect of over 65% in size
#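 Rescue of yeast growth: cells expressing toxic alpha-synuclein, induced in galactose at OD600 0.02, incubated with compound 24 h at 30 C. ATP luminescence quantified growth; inhibitors of toxicity appear as activators.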
# FUS suppressor: rescues growth of FUS-expressing yeast. AID 1347120. Potency, µM (titrated, usually from 76.6 µM), hits mostly activators. 390,000 tested, 0.24% active. S. cerevisiae FUS-expressing, growth rescue, OD600, 24 h;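 further: potency means the concentration at half of the fitted maximal effect; plate controls were DMSO vehicle for no effect and reference control for full effect; nearly all actives have a fitted effect of over 55% in size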
#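 Absorbance at 600 nm, taken 24hr after compound addition, measured rescue of FUS-yeast growth at 30C. Induction used 2% galactose with seeding at OD 0.005. Controls: CP55940 from 92uM final, DMSO only.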
# Abeta rescue: restores growth of yeast expressing A-beta42 peptide; yeast expressing A-beta42, growth rescue, OD600, 48 h; response scale: 0% DMSO, 100% iron-clioquinol control; Potency, µM (titrated, usually from 46.1 µM), most hits filed as activators; 410,000 tested, 0.063% active; AID 1347071; further: potency means the concentration at half of the fitted maximal effect; nearly all actives have a fitted effect of over 55% in size
#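 Yeast growth medium received pinned compounds, then yeast cells expressing toxic A-beta were added; plates incubated at 30 C for 48 hr. Growth read as absorbance at 600 nm, normalized to DMSO and equimolar FeCl3 plus clioquinol controls.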
# Numbers without * were called inactive; i = inactive; ? = inconclusive; · = not tested or not shown; [ ] = dose if it differs, or a comment. In the library only some 2.3% were active in any assay of this set; here they are far more common. Unless noted, the call rests on the fitted dose curve; in most records, active means well fitted curve in the direction sought with a large enough effect; inconclusive means small, poorly fitted or top-dose-only effect, or another doubt; inactive means no such curve, though single readings can be large; an effect the other way counts as inactive or inconclusive.
SMILES,pAkt inh,TDP43 rescue,aSyn rescue,FUS suppressor,Abeta rescue
O=C(Nc1nc(-c2ccccc2)cs1)c1ccco1,i,-11%[1.82 µM],-19%,i,i
COc1ccc(C(=O)N2CCN(c3ccccc3OC)CC2)cc1,i,?,10%,i,i
c1ccc(-n2cnc3cc(NCc4ccccn4)ccc32)cc1,i,-1%,-4%,i,i
COc1cc(NC(=O)C2CC(c3cccc(Br)c3)=NO2)cc(OC)c1OC (centres undefined),i,-8%,0%,i,i
CC(C(=O)O)(C1CCCCC1)C1(O)CCCCC1 (centres undefined),i,?,0%,i,i
Cc1sc2nc(CSc3ccccc3)nc(N3CCOCC3)c2c1C,i,11µM*,0%,i,i
CSc1ccc(S(=O)(=O)NCc2ccccc2C)cc1,i,14µM*,6%,i,i
Cc1ccc(N2C(=O)C3C4C=CC(CNC(=S)Nc5ccc(Cl)cc5)(O4)C3C2=O)cc1 (centres undefined),i,14µM*,-35%,·,i
Cc1ccc(OCc2nc3ccccc3n2C(C)C(=O)Nc2c(C)cccc2C)cc1 (centres undefined),i,25µM*,14%,i,i
COc1ccc(-c2nc3cc(C)c(Br)c(C)n3c2CC2CCCCC2)cc1OC,i,22µM*,2%,i,i
CCCC(=O)N1CCN(c2nc3ccccc3s2)CC1,i,17%,0%,i,·
COc1cccc(NC(=O)C(=O)N2CCOCC2)c1,-100%*,-1%,4%,i,i
COC(=O)Cc1nnc(Nc2cccc(C)c2)c2ccccc12,i,0%,-5%,i,i
CCc1ccc(C(=O)c2cn(CC(=O)Nc3ccc(F)c(F)c3)c3cc(OC)c(OC)cc3c2=O)cc1,·,-8%,·,?,i
CC(C)(C)c1ccc(C(=O)NCCc2csc(-c3ccc(Cl)cc3)n2)cc1,·,17%,·,i,i
CCCCCCCCOC(=O)c1cc([N+](=O)[O-])c(Sc2ncnc3nc[nH]c23)c([N+](=O)[O-])c1,i,13µM*,-64%,·,i
Cc1noc(C)c1COc1cccc(C(=O)Nc2ccc(C#N)cc2)c1,i,14µM*,-2%,i,i
C[C@@H]1CN([C@H](C)CO)C(=O)c2c(c3ccccc3n2C)-c2ccccc2CO[C@@H]1CN(C)C(=O)Nc1ccccc1C(F)(F)F,i,20µM*,-5%,i,i
COc1cccc(-c2cccc(-c3nc(C(=O)NCc4ccc(Oc5ccccc5)cc4)cc4c3[C@H](CCO)N(S(=O)C(C)(C)C)C4)c2)c1 (some centres undefined),i,?,-27%,?,i
Cc1cccc2c1-c1sc(C(=O)NCCc3ccc(Cl)cc3)cc1CO2,·,-1%,·,i,i
Cc1ccc(-n2ncc(C(=O)NCc3ccc4c(c3)OCO4)c2C2CCN(C(=O)OC(C)(C)C)CC2)cc1C,·,16%,·,25µM*,i
Cc1c(NC(=O)/C(C#N)=C/c2ccc(-c3ccc(Cl)cc3)o2)c(=O)n(-c2ccccc2)n1C,i,32µM*,1%,?,i
CCCN(CC1CC1)C(=O)COc1ccccc1C(=O)NCc1ccccc1,-110%*,28%,9%,i,i
CCOc1cccc(CC(=O)N2CCc3c([nH]c4ccccc34)C2c2ccc(SC)cc2)c1OCC (centres undefined),·,2%,·,i,i
Cc1ccc(NC(=O)c2ccc(-n3cccn3)c([N+](=O)[O-])c2)cc1,i,-7%,-9%,i,i
Cn1ccc2cc(S(=O)(=O)N3CCC(C(=O)NCCc4ccccc4)CC3)ccc21,·,0%,·,i,i
CNC(=O)[C@H]1O[C@@H](n2cnc3c(NCc4ccc(N)cc4)ncnc32)[C@H](O)[C@@H]1O,·,·,1%,·,·
Cc1cccc(-n2c(C)nc3cc(C(=O)NC4CCCCCC4)ccc32)c1,·,·,·,?,i
CCC12CC3CC(C1)CC(C(=O)O)(C3)C2,i,14µM*,0%,i,i
CC1CCN(c2cc(N)c(Cl)cc2[N+](=O)[O-])CC1,i,18µM*,?,i,i
